{"source": "PubChem BioAssay (NCI)", "note": "Compounds without any hit were thinned out: in the full panel of roughly 79,000, 15% have a hit. Unmarked numbers belong to inactive results. Activity calls are given as the source filed them. Cut-off read from the data, not from the text of the source: active = growth inhibition above about 70%; inactive = the rest."}
{"assay": "NCI Yeast Anticancer Drug Screen. Data for the rad50 strain (AID 155);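 note: 0% = growth of vehicle-only cultures of the same strain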", "conditions": "S. cerevisiae rad50 strain growth inhibition; at 50.0 µM; active compounds read high", "protocol": "Growth inhibition of yeast strains with defined genetic alterations is measured as a screen for potential anti-cancer activity. Selected strains with alterations in DNA damage repair or cell cycle control were exposed to compounds and growth inhibition was measured relative to vehicle treated controls. The strain used in this assay is rad50"}
{"compound": "NCC1CCCCO1", "note": "(stereo not given)", "growth inhibition": "7%"}
{"compound": "COC(=O)c1ccccc1Cl", "growth inhibition": "-11.2%"}
{"compound": "CC(=O)N/N=C1\\NN(C(C)=O)C2(S1)C(=O)Nc1ccccc12", "note": "(stereo not given)", "growth inhibition": "7.7%"}
{"compound": "N=c1c2c(ncn1N)CCN(Cc1ccccc1)C2", "growth inhibition": "-8.55%"}
{"compound": "c1ccc(N/N=C2/CSCc3ccccc32)cc1", "growth inhibition": "93.2% (active)"}
{"compound": "O=C1CC(SC(=S)N2CCCCC2)C(=O)N1c1ccccc1", "note": "(stereo not given)", "growth inhibition": "-19.6%"}
{"compound": "CC(=O)c1cc2ccccc2o1", "growth inhibition": "17.6%"}
{"compound": "COC(=O)c1nsc(OC)c1Cl", "growth inhibition": "22.1%"}
{"compound": "CCN(CC)CCOC(=O)Cc1ccc2c(=O)cc(-c3ccc(C)cc3)oc2c1", "growth inhibition": "7.75%"}
{"compound": "O=C1O/C(=C2/OC(=O)c3ccccc32)c2ccccc21", "growth inhibition": "-8.05%"}
{"compound": "COCCCNC1=C(C#N)C(=O)NC(c2cccs2)S1", "note": "(stereo not given)", "growth inhibition": "2%"}
{"compound": "CC(C)(C)c1cc(CN2CCOCC2)cc(C(C)(C)C)c1O", "growth inhibition": "8%"}
{"compound": "CNCC(OC)OC", "growth inhibition": "5.3%"}
{"compound": "c1ccc(N2CCN(C(c3cccs3)N3CCN(c4ccccc4)CC3)CC2)cc1", "growth inhibition": "7.35%"}
{"compound": "O=C(Nc1cccc([N+](=O)[O-])c1)OCC#CCOC(=O)Nc1cccc([N+](=O)[O-])c1", "growth inhibition": "3.8%"}
{"compound": "CSC(=NC(=O)c1c(Cl)cccc1Cl)SC", "growth inhibition": "21.8%"}
{"compound": "CCOC(=O)c1cn(Cc2ccccc2)c(=O)n1Cc1ccccc1", "growth inhibition": "36%"}
{"compound": "CCCCC(=O)N/N=C/c1c[nH]c2ccc(Br)cc12", "growth inhibition": "4.3%"}
{"compound": "O=C(Nc1ccc(Cl)c([N+](=O)[O-])c1)Oc1ccc2ccccc2c1", "growth inhibition": "14.6%"}
{"compound": "COc1ccc(/C(Cl)=C(\\CN(C)C)c2ccc(OC)c(OC)c2)cc1OC", "growth inhibition": "41.5%"}
{"compound": "NCCCCCC(=O)O", "growth inhibition": "-37.5%"}
{"compound": "Clc1cc(Br)c2c(Cl)ccnc2c1Br", "growth inhibition": "35.6%"}
{"compound": "N#C/C(=C/c1cccnc1)C(=O)c1ccccc1", "growth inhibition": "-6.1%"}
{"compound": "CCCC1c2c(ccc3ccccc23)Oc2ccc3ccccc3c21", "growth inhibition": "-36.1%"}
{"compound": "Nc1ccc2ccc(NS(=O)(=O)N3CCCCC3)cc2c1", "growth inhibition": "31.8%"}
{"compound": "Brc1cccc(C2ON=C(c3ccccc3)N2C23CC4CC(CC(C4)C2)C3)c1", "note": "(stereo not given)", "growth inhibition": "2.2%"}
{"compound": "CC(=O)c1cc(CC2Cc3cc4c(cc3C2=O)CCC4)cc2c1CCC2", "note": "(stereo not given)", "growth inhibition": "-37.5%"}
{"compound": "COC1(OC)CC2C(=O)N(Cc3ccccc3)C1C(S(=O)(=O)c1ccccc1)C2S(=O)(=O)c1ccccc1", "note": "(stereo not given)", "growth inhibition": "27.6%"}
{"compound": "O=C(Nc1ccc(NC(=O)OCc2ccccc2)c(Cl)c1)OCc1ccccc1", "growth inhibition": "20.4%"}
{"compound": "COc1cc(-c2c(C)oc(C)c2C(C)=O)ccc1OCc1ccccc1", "growth inhibition": "9.6%"}
{"compound": "Oc1ccc2ccccc2c1C(c1ccccc1)N1CCOCC1", "note": "(stereo not given)", "growth inhibition": "-2.5%"}
{"compound": "ClCC1CCN(Cc2ccccc2)CC1", "growth inhibition": "-4.5%"}
{"compound": "COC(=O)CCC(=O)O", "growth inhibition": "8.6%"}
{"compound": "COCC1OCCN1C", "note": "(stereo not given)", "growth inhibition": "12.7%"}
{"compound": "COc1ccc(N=C2SC(=N/N=c3\\sc4ccccc4n3C)SC2=Nc2ccc(OC)cc2)cc1", "growth inhibition": "4.15%"}
{"compound": "COC(=O)C(C(=O)C(=O)Nc1c(Cl)cc([N+](=O)[O-])cc1Cl)c1nc2cc(C)c(C)cc2[nH]c1=O", "note": "(stereo not given)", "growth inhibition": "16.6%"}
{"compound": "Cc1ccc(Cl)cc1NC(=O)C(Br)C(Br)c1ccccc1", "note": "(stereo not given)", "growth inhibition": "20.6%"}
{"compound": "CC1[C@@H]2CC=C3[C@H]4CCC5Cc6nc7c(nc6C[C@@]5(C)C4CC(=O)[C@]32CO[C@]12OC(C)(C)CC2O)CC1CC[C@@H]2C3=C[C@H]4O[C@@]5(O[C@@](C)(CO)C[C@@H]5O)C(C)[C@@]4(O)[C@]3(C)[C@@H](O)CC2[C@]1(C)C7", "note": "(stereo not given in full)", "growth inhibition": "37.5%"}
{"compound": "CCOCCC(O)CC", "note": "(stereo not given)", "growth inhibition": "3.3%"}
{"compound": "COC(=O)/C=C\\CC(=O)OC", "growth inhibition": "2.75%"}
